Data from PubChem BioAssay (NCI).
About 79,000 compounds went through this panel and 15% of them were active in at least one assay; those are over-represented in the sample as a whole. Activity calls are given as the source filed them. Cut-off read from the data, not from the text of the source: active = growth inhibition above about 70%; inactive = the rest.

Experiments:
[1] = NCI Yeast Anticancer Drug Screen. Data for the rad52 strain (AID 147);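 note: 0% = growth of vehicle-treated control cultures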; conditions: S. cerevisiae rad52 mutant growth inhibition, stronger effect = higher value
How it was run: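 Genetically altered yeast (DNA damage repair defect) treated with compound; inhibition calculated relative to vehicle.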

[2] = NCI Yeast Anticancer Drug Screen. Data for the wt1 strain (AID 149);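 note: 0% = growth of vehicle-treated wt1 cultures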; conditions: S. cerevisiae wt1 strain (SPY 50644) growth inhibition, stronger effect = higher value
How it was run: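 Using yeast strain wt1, compound-induced growth inhibition was determined against vehicle-treated cultures.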

[3] = NCI Yeast Anticancer Drug Screen. Data for the rad50EPP+ strain (AID 151);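 note: 0% = growth of vehicle-treated control cultures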; conditions: S. cerevisiae rad50 mutant strain, stronger effect = higher value
How it was run: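 Strain rad50EPP+; compound exposure; % growth inhibition vs vehicle.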

[4] = NCI Yeast Anticancer Drug Screen. Data for the mgt1 strain (AID 153); conditions: S. cerevisiae mgt1 mutant growth inhibition, stronger effect = higher value
How it was run: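 Read-out: yeast growth inhibition vs vehicle control. Strain mgt1, drawn from a panel altered in DNA damage repair or cell cycle control.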

[5] = NCI Yeast Anticancer Drug Screen. Data for the rad50 strain (AID 155);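 note: 0% = growth of vehicle-only cultures of the same strain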; conditions: S. cerevisiae rad50 strain growth inhibition, stronger effect = higher value
How it was run: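 Relative growth inhibition (compound vs vehicle) was measured in yeast with a defined repair-gene alteration.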

[6] = NCI Yeast Anticancer Drug Screen. Data for the mec2-1 strain (AID 157); conditions: S. cerevisiae mec2-1 strain, stronger effect = higher value
How it was run: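 Cells of the genetically defined mec2-1 yeast strain are incubated with test compound. Inhibition of growth is calculated against vehicle-treated controls.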

[7] = NCI Yeast Anticancer Drug Screen. Data for the rad14 strain (AID 159);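 note: 0% = growth of vehicle-treated control cultures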; conditions: S. cerevisiae rad14 strain growth inhibition, stronger effect = higher value
How it was run: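 Screen for anticancer potential: a yeast strain altered in DNA damage repair is grown with compound, and reduced growth is quantified against vehicle controls.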

[8] = at 5.0 µM (retest, dose inferred, filed as 0.5)
[9] = at 50.0 µM (retest, dose inferred, filed as 5.0)

Measured: growth inhibition

NC(CS)C(=O)NCCNc1ccc(NCCNC(=O)C(N)CS)c2c1C(=O)c1c(O)ccc(O)c1C2=O (stereo unspecified)
active: [1]; at 11.0 µM 73% | [1]; at 33.0 µM 80% | [3]; at 33.0 µM 80% | [4]; at 33.0 µM 86% | [5]; [8] 75% | [5]; at 11.0 µM 81% | [5]; at 33.0 µM 85% | [5]; [9] 88% | [5]; at 50.0 µM 79.2% | [6]; at 33.0 µM 86% | [6]; [9] 89% | [6]; at 50.0 µM 76% | [7]; at 33.0 µM 81%
inactive: [1]; at 1.2 µM -10% | [1]; at 3.7 µM 58% | [1]; at 100.0 µM 48% | [2]; at 1.2 µM -42% | [2]; at 3.7 µM -25% | [2]; at 11.0 µM -67% | [2]; at 33.0 µM 45% | [2]; at 100.0 µM 68% | [3]; at 1.2 µM -4% | [3]; at 3.7 µM 46% | [3]; at 11.0 µM 67% | [3]; at 100.0 µM 54% | [4]; at 1.2 µM 7% | [4]; at 3.7 µM 18% | [4]; at 11.0 µM 23% | [4]; at 100.0 µM 62% | [5]; at 1.2 µM 33% | [5]; at 3.7 µM 67% | [5]; at 100.0 µM 62% | [6]; at 1.2 µM -42% | [6]; at 3.7 µM -26% | [6]; [8] 2% | [6]; at 11.0 µM -11% | [6]; at 100.0 µM 65% | [7]; at 1.2 µM -55% | [7]; at 3.7 µM -47% | [7]; at 11.0 µM -43% | [7]; at 100.0 µM 57%
